The whole screen tested about 360,000 compounds, of which about 25,000 (6.9%) were called active. Where a call stands in place of a potency, no number is given. Another 9% or so got no clear call; they are omitted. This is one part of a sample in which actives are shown more often than they occur. Calls come from the whole dose curve; as a rule, active = well fitted inhibition curve with a large enough effect; inconclusive = small, poorly fitted or top-dose-only effect; inactive = flat fitted curve, though single readings scatter.
Each compound was assayed against Luciferin 4-monooxygenase (Photinus pyralis) (UniProt P08659) (assay: qHTS profiling assay for firefly luciferase inhibitor/activator using purifed enzyme and Km concentrations of substrates (counterscreen for miR-21 project)). Conditions: purified FLuc, luminescence inhibition; series mostly up to 57.5 µM.
Summary of the method: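 Biochemical qHTS of compounds, final roughly 60 µM downward over six points, against 10 nM purified firefly luciferase using Km concentrations of substrates (10 uM D-luciferin, 10 uM ATP) in Tris acetate pH 7.5 buffer; luminescence output.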
Note: nearly all actives have a fitted effect of over 55% in size.
Potency is the fitted concentration of half-maximal effect.

Sequence of Luciferin 4-monooxygenase (Photinus pyralis) (P08659 whole entry, looked up): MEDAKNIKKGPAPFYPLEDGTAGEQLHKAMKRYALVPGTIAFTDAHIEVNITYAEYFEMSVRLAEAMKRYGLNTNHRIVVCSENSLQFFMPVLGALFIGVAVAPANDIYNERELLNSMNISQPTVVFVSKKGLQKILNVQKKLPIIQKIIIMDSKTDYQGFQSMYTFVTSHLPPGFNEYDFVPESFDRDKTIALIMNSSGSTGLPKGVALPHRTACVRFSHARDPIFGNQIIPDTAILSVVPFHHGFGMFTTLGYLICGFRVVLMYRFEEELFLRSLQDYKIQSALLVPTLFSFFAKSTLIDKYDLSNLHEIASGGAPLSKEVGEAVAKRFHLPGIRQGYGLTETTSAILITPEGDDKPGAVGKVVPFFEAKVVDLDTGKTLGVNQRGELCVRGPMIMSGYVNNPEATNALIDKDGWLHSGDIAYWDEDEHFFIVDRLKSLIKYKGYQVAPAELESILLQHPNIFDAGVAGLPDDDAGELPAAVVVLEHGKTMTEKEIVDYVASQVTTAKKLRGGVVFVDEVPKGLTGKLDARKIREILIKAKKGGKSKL

**Q.** For Cc1ccc(-n2c(C)cc(/C=C(\C#N)C(=O)NCC3CCCO3)c2C)cc1 (stereo not drawn), which Potency is on record?
**A.** The Potency was 0.675 µM (active).

**Q.** Oc1c(Br)cccc1/C=N/Nc1c(F)c(F)c(F)c(F)c1F was tested. Which Potency did it give?
**A.** Its Potency is “inactive”.

**Q.** CC(C)(C)C(=O)c1cnc(Nc2ccccc2)s1 was tested. Which Potency did it give?
**A.** The Potency was 6.01 µM (active).

**Q.** For Cc1nc2cc(NC(=O)Nc3cccc(F)c3)ccc2n1C, which Potency is on record?
**A.** Its Potency is 0.757 µM (active).

**Q.** Cc1ccc(SCCC(=O)NC(C(C)C)C(C)C)cc1 was tested. Which Potency did it give?
**A.** The Potency was “inactive”.

**Q.** Which Potency does the source give for COC(=O)CN1C(=O)CSc2ccc(S(=O)(=O)Nc3cc(C)ccc3C)cc21 here?
**A.** The Potency was “inactive”.

**Q.** With CCOC(=O)c1c(SCC(=O)Nc2cccc(C)c2C)nc(=O)[nH]c1C as the compound, how does the Potency read?
**A.** Its Potency is “inactive”.

**Q.** N#Cc1c(NC(=O)CCCl)sc2c1CCCCC2 was tested. Which Potency did it give?
**A.** Its Potency is “inactive”.

**Q.** Cc1ccc(OCCSc2nc3ccc(NC(=O)COc4ccc(C)cc4)cc3s2)cc1 was tested. Which Potency did it give?
**A.** Its Potency is “inactive”.

**Q.** For COc1ccccc1CN1CCC(CNC(=O)c2cnn(-c3ccccc3Cl)c2C2CCN(C(=O)OC(C)(C)C)CC2)CC1, which Potency is on record?
**A.** The Potency was “inactive”.

**Q.** Cn1c(=O)c2c(-c3ccccc3Br)n(Cc3ccccc3)cc2n(C)c1=O was tested. Which Potency did it give?
**A.** Its Potency is “inactive”.

**Q.** With CCOC(=O)c1cn[nH]c1NC(=S)Nc1ccccc1 as the compound, how does the Potency read?
**A.** Its Potency is 2.13 µM (active).

**Q.** For CC(C)(C)Nc1c(-c2cccs2)nc2ccccn12, which Potency is on record?
**A.** Its Potency is “inactive”.

**Q.** Which Potency does the source give for C(=N/Nc1cc(N2CCOCC2)nc(N2CCOCC2)n1)/c1ccccc1 here?
**A.** The Potency was “inactive”.

**Q.** Which Potency does the source give for COc1ccccc1-c1sc2ccccc2c1-c1ccc(C(C)=O)cc1 here?
**A.** The Potency was 15.1 µM (active).

**Q.** Which Potency does the source give for CNS(=O)(=O)c1cccc(C(=O)OCC(=O)N2c3ccccc3NC(=O)C2(C)C)c1 here?
**A.** Its Potency is “inactive”.

**Q.** How did the Potency turn out when Cc1ccc(NC(=O)CCNC(=O)c2ccc([N+](=O)[O-])cc2)cc1S(=O)(=O)N1CCOCC1 was run?
**A.** Its Potency is “inactive”.

**Q.** With O=C(CSCc1cnn(-c2ccccc2)c1-n1cccc1)NCc1ccccc1Br as the compound, how does the Potency read?
**A.** The Potency was “inactive”.

**Q.** With CCCCOc1ccc(C(=O)N2CC(=O)Nc3ccc(Br)cc3C2c2ccc(F)cc2)cc1 (stereo not drawn) as the compound, how does the Potency read?
**A.** The Potency was “inactive”.

**Q.** Which Potency does the source give for O=c1c(-c2ccccc2)coc2cc(O)ccc12 here?
**A.** The Potency was 15.1 µM (active).

**Q.** With CC(C)(Oc1ccc(Cl)cc1)C(=O)OCC(=O)NCCc1ccc(S(N)(=O)=O)cc1 as the compound, how does the Potency read?
**A.** Its Potency is “inactive”.

**Q.** C[C@@H]1C[C@@H]2O[C@H]2/C=C\C=C\C(=O)Cc2c(Cl)c(O)cc(O)c2C(=O)O1 was tested. Which Potency did it give?
**A.** Its Potency is “inactive”.

**Q.** With CCCc1cc(-c2n[nH]c(=S)n2Cc2ccccc2)cs1 as the compound, how does the Potency read?
**A.** The Potency was “inactive”.

**Q.** How did the Potency turn out when Cc1cccc2c1N(CCOc1ccccc1)C(=O)C2=O was run?
**A.** Its Potency is “inactive”.

**Q.** Which Potency does the source give for O=C(CCc1nc(CN2CCN(S(=O)(=O)c3ccc(Cl)cc3)CC2)no1)N1CCCCC1 here?
**A.** The Potency was “inactive”.

**Q.** For CCOc1ccc(NC(=O)C(=O)NCCc2csc3nc(-c4ccccc4F)nn23)cc1, which Potency is on record?
**A.** The Potency was “inactive”.

**Q.** With O=C(COc1ncnc2c(Cl)cc(Cl)cc12)N1CCN(S(=O)(=O)c2ccccc2)CC1 as the compound, how does the Potency read?
**A.** The Potency was “inactive”.

**Q.** CCOC(=O)N1CCC(NC(=O)c2cnn(-c3cccc(C)c3)c2C2CCN(C(=O)OC(C)(C)C)CC2)CC1 was tested. Which Potency did it give?
**A.** Its Potency is “inactive”.

**Q.** O=C(Cc1ccc(Cl)cc1)Nc1ccc2nn(-c3ccc(Cl)cc3)nc2c1 was tested. Which Potency did it give?
**A.** The Potency was “inactive”.

**Q.** How did the Potency turn out when CCCCN=C1C([N+](=O)[O-])=CC=C2C1=NC1(CCCCC1)N2O was run?
**A.** Its Potency is “inactive”.

**Q.** With Cc1ccn2cc(-c3nonc3C)cc2c1 as the compound, how does the Potency read?
**A.** The Potency was 26.9 µM (active).

**Q.** Which Potency does the source give for S=C(Cc1ccc(Cl)cc1)N1CCOCC1 here?
**A.** Its Potency is “inactive”.

**Q.** Which Potency does the source give for O=S(=O)(c1ccc(SCc2ccc(Br)cc2)nc1)N1CCOCC1 here?
**A.** Its Potency is “inactive”.

**Q.** For Cc1ccc(/C=C/C(=O)OCC(=O)NCc2ccc(Cl)cc2)o1, which Potency is on record?
**A.** The Potency was “inactive”.

**Q.** With O=C1C=C(c2cccc(Br)c2)C[C@@H](c2ccc(F)cc2)C1 as the compound, how does the Potency read?
**A.** The Potency was “inactive”.

**Q.** How did the Potency turn out when O=C(NCc1ccccc1CN1CCCC1)c1cccc(S(=O)(=O)Nc2ccc(F)cc2)c1 was run?
**A.** Its Potency is “inactive”.

**Q.** For COc1cccc(C(=O)N/N=C(\C)c2cccc(NC(=O)c3ccc(F)cc3)c2)c1OC, which Potency is on record?
**A.** Its Potency is 13.5 µM (active).

**Q.** Which Potency does the source give for CCS(=O)(=O)n1nc(-c2ccccc2)nc1SCc1ccccc1 here?
**A.** Its Potency is 10.7 µM (active).

**Q.** Which Potency does the source give for COC(=O)c1ccc(C(=O)OC)c(NC(=S)N2CCN(c3ccc(F)cc3)CC2)c1 here?
**A.** The Potency was “inactive”.

**Q.** Cc1ccc(NC(=O)c2csc3c2CCCC3)cc1 was tested. Which Potency did it give?
**A.** Its Potency is 4.26 µM (active).

**Q.** How did the Potency turn out when CC1CCCC(NC(=O)COC(=O)[C@@H]2CC(O)CN2S(=O)(=O)c2ccc3c(c2)OCCO3)C1C (stereo partly drawn) was run?
**A.** Its Potency is “inactive”.

**Q.** With C1=C(CCNc2ncnc3c2cnn3-c2ccccc2)CCCC1 as the compound, how does the Potency read?
**A.** The Potency was 3.38 µM (active).

**Q.** For CCn1ncc(C2=NOC(C(=O)Nc3ccccc3C(=O)OC)C2)c1C (stereo not drawn), which Potency is on record?
**A.** The Potency was “inactive”.

**Q.** For O=C(N/N=C/c1ccc2c(c1)OCO2)c1ccc(Cn2cc([N+](=O)[O-])cn2)o1, which Potency is on record?
**A.** The Potency was 6.75 µM (active).

**Q.** CCn1c(Cc2ccc(OC)cc2)nnc1SCC(=O)Nc1ccc(N2CCOCC2)cc1 was tested. Which Potency did it give?
**A.** The Potency was 23.9 µM (active).

**Q.** Which Potency does the source give for Cc1ccc(NC(=O)NC(C)c2c(-n3cccc3)sc(C)c2C)c(C)c1 (stereo not drawn) here?
**A.** The Potency was “inactive”.

**Q.** For COc1ccccc1Nc1nnc(SC(C)C(=O)NC2CC2)s1 (stereo not drawn), which Potency is on record?
**A.** The Potency was “inactive”.

**Q.** Which Potency does the source give for CCOC(=O)c1ccc(NC(=O)C2CC(=O)N(c3ccc4c(c3)OCCO4)C2)cc1 (stereo not drawn) here?
**A.** Its Potency is “inactive”.

**Q.** Which Potency does the source give for O=C(c1ccco1)n1nc(-c2ccc(Cl)cc2)nc1NCc1ccccc1 here?
**A.** Its Potency is “inactive”.

**Q.** Which Potency does the source give for COc1cc(OC)cc(-c2c(-c3ccc(F)cc3)c3cc(-c4ccc5cc[nH]c5c4)ccc3n2C)c1 here?
**A.** Its Potency is “inactive”.

**Q.** With COc1ccc(C2C(C(C)=O)=C(O)C(=O)N2c2nccs2)cc1 (stereo not drawn) as the compound, how does the Potency read?
**A.** The Potency was “inactive”.

**Q.** With O=C(Nc1cccc(Cl)c1)C1CCCN(c2cnccn2)C1 (stereo not drawn) as the compound, how does the Potency read?
**A.** The Potency was “inactive”.

**Q.** With CCSc1nnc2c(n1)OC(c1ccc(OCC(=O)O)cc1)Nc1ccccc1-2 (stereo not drawn) as the compound, how does the Potency read?
**A.** The Potency was “inactive”.

From PubChem BioAssay AID588342 (National Center for Advancing Translational Sciences (NCATS), 2011)
